Tg IFNy HTS = blocks Toxoplasma gondii growth in the presence of IFN-gamma | Toxoplasma gondii growth in IFN-gamma-treated host cells; active compounds read low | activity change, negative = inhibition, % (no concentration beside the values) | hit rate 3.8% among 69,000 | AID 1259416; in the data active = activity change below about -70%, passing the limit was not always enough;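 note: host cells are HeLa cells infected with Toxoplasma gondii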
Hits are given with their value; - = inactive; ! = not active in a repeat. The full list was thinned out, with hits kept by preference.

SMILES	Tg IFNy HTS
O=C(NCCc1csc(-c2ccc(Cl)cc2)n1)c1cccs1	-79.2
Cc1oc(-c2ccc(C(=O)NCCN(C)C)cc2)nc1CN1CCc2ccccc21	-112
CC(C)CC(=O)Nc1n[nH]c2c1CN(C(=O)C1CCN(C)CC1)C2(C)C	-76
COc1ccccc1/C=C/c1nn2c(COc3ccc(F)cc3)nnc2s1	-91
c1ccc(-n2cc(CN3CCN(c4ncnc5ccccc45)CC3)cn2)cc1	-
O=c1ccc2cc(S(=O)(=O)NCCN3CCOCC3)ccc2[nH]1	-
Cc1cccc(N2CCN(c3nc(-c4ccc(Cl)cc4)nc4ccccc34)CC2C)c1 (centres undefined)	-
COC(=O)c1ccc(C(=O)N2CCC(C(=O)c3ccnn3C)CC2)s1	-
Cc1oc(-c2cccc(Cl)c2)nc1Cn1nnc(C(=O)Nc2cccc(Cl)c2)c1C	-86
COc1c(C)cc(-c2csc(C(N)=O)c2)cc1C	-72
COc1ccc(CSc2nc(C)cc(C)c2C#N)cc1	-
Cc1ccc2c(c1)c1cccc3c1n2CCN3CCC#N	-103
Oc1cc(-c2cccnc2)cc2c1OCCN(CCn1ccnc1)C2	-
Cc1cccc(NC(=O)N2CCC3(CC2)Nc2cc(F)ccc2-n2cccc23)c1	-
C[C@H]1O[C@@H](n2cc(F)c(=O)[nH]c2=O)[C@H](O)[C@@H]1O	-91
Nc1nc(NCC2CCC(CNS(=O)(=O)c3cccc4ccccc34)CC2)nc2ccccc12 (centres undefined)	-77!
CCN1CCCC1CNC(=O)C1CCN(Cc2cc3ccccc3n2Cc2ccc(Cl)cc2)CC1 (centres undefined)	-
O=C1CCN(Cc2ccccc2)CCN1CCc1noc(CSc2ncn[nH]2)n1	-
Cc1ccc(-c2nc(NC(=O)c3cncc(-c4cccs4)c3)sc2C)cc1Cl	-
CC(C)(C)c1cc(N/C=C/c2nnnn2-c2ccc(Br)cc2)no1	-
O=C(N(CCN(Cc1ccccc1)C(=O)C(F)(F)F)Cc1ccccc1)C(F)(F)F	-
COc1cccc(-c2nc(CSc3nc4c(=O)[nH]cnc4n3-c3ccccc3)c(C)o2)c1OC	-
CCN(CCc1nc2ccc(OC)cc2[nH]1)C(=O)c1cc(C)nc(C)n1	-
CC(C)NC1CCc2c(ccc(=O)n2CCn2cccn2)C1 (centres undefined)	-
Cc1ccc2oc(CN3CCCC(Cn4ccnc4)C3)c(C)c2c1 (centres undefined)	-
SMILES	Tg IFNy HTS
CC[C@@]1(O)C(=O)OCc2c1cc1n(c2=O)Cc2c-1nc1cc(F)c(C)c3c1c2[C@@H](N)CC3	-86.2
C[C@@H]1CCCCO[C@@H](CN(C)C(=O)C2CCCCC2)[C@@H](C)CN([C@@H](C)CO)C(=O)c2cc(NS(=O)(=O)c3ccccc3)ccc2O1	-
COc1cc(NC(=O)Nc2ccc(-c3nc(-c4ccc(C)cc4)co3)cc2)cc(OC)c1OC	-
COc1ccc(-c2nc(CCNC(=O)c3cccs3)cs2)cc1OC	-
O=C(Nc1cccc(Cn2cncn2)c1)c1cc(-c2ccccn2)nc2ccccc12	-
COc1cc(NC(=O)CN2CCC3(CC2)N=C(c2cccc(F)c2)C(=O)N3)cc(OC)c1	-
CCCCCCCCCCCCCCCCCCc1ccc(C(=O)/C=C/C(=O)O)cc1	-
Cc1cccc(-c2nnc(-c3nc(NCCN4CCOCC4)c4ccccc4n3)o2)c1	-
Cc1ccc(-c2ccccc2NC(=O)CS(=O)CC(=O)Nc2ccc(C)c(Cl)c2)o1 (centres undefined)	-
Cc1nc2ccc(NC(=O)CCCn3cncn3)cc2[nH]1	-
Cc1cc(C(=O)Nc2ccc3c(c2)CCC(=O)N3)no1	-
O=C(NC1C=CS(=O)(=O)C1)c1cnn2c1CCCC2 (centres undefined)	-
C=CC(=O)Nc1cccc(Nc2nc(Nc3ccc(OCCOC)cc3)ncc2F)c1	-
Cc1cc(C)c(S(=O)(=O)NCCc2sc(-c3cccc(F)c3)nc2C)cc1C	-
O=C(COc1cccnc1)N1CCOC(c2ccc(Cl)c(Cl)c2)C1 (centres undefined)	-
CN(CCCc1cnn(C)c1)c1nc(-c2cccnc2)nc2c1cnn2C	-
Cc1nn(CC(=O)Nc2ccc(N3CCOCC3)cc2)c(C)c1Br	-
COc1ccc(CNC(=O)Cn2c(N)nc(C)c(C)c2=O)cc1	-
COc1cccc(-c2cc(C(=O)N3CCCCC3CCN3CCCC3)[nH]n2)c1 (centres undefined)	-
Clc1ccc(SCc2ccsc2-c2ncns2)cc1	-77
Cc1ccc(C)c(NC(=O)C(=O)NCCc2csc(-c3cccc(F)c3)n2)c1	-101.4
Cc1ccc(NC(=O)CSc2nnc(-c3ccncc3)n2-c2ccccc2)cc1	-
CCOc1ccc2[nH]c(=O)c(CN3CCCCC3c3nc(C)no3)cc2c1 (centres undefined)	-
C[C@H](CO)N1C[C@H](C)[C@H](CN(C)Cc2cccc(C(F)(F)F)c2)OCc2cnnn2CCCC1=O	-
Cc1oc(-c2ccc(C(=O)NC3CCCCCCC3)cc2)nc1CN1CCN(c2ccccc2)CC1	-
SMILES	Tg IFNy HTS
Cc1cc(C)cc(C(=O)Nc2ccc(-c3nc(Cn4cccn4)c(C)o3)cc2)c1	-
CCOCC1CN(Cc2c(C)noc2C)Cc2ncn(CC3CC3)c21 (centres undefined)	-
Cc1ccc(S(=O)(=O)N2C[C@H]3C[C@H](NC(=O)c4cc(C)c(C)s4)[C@H]3C2)cc1	-
Cc1[nH]cnc1-c1nccn1C(C)Cn1ccc2ccccc21 (centres undefined)	-
COCCO[C@@H]1C[C@@H]2CN(C(=O)c3cccn3C)CCN2C1	-
Cc1cc2oc(C(=O)NCCNC(=O)c3ccccn3)cc(=O)c2cc1C	-
CCOC(=O)COc1nc2ccc(Cl)cc2c(-c2ccccc2)c1C(C)=O	-
COc1ccc(CNc2nc(-c3nnc(-c4cccc(C)c4)o3)nc3ccccc23)cc1	-
Cc1ccc2[nH]cc(-c3cncc(C(=O)O)c3)c2c1	-
Cc1oc(-c2cccc(F)c2F)nc1CN(CCO)CC12CC3CC(CC(C3)C1)C2	-
COc1ccc(CCN(C)CCCC(C#N)(c2cc(OC)c(OC)c(OC)c2)C(C)C)cc1OC (centres undefined)	-
COc1cccc(CN2CCN(C(=O)c3cc4nc(C)cc(C)n4n3)[C@@H](C)C2)c1	-
NC(=O)c1csc(-c2cc(NC3CCCC3)nc3[nH]ccc23)n1	-76
CC(C)c1nccn1CCCNC(=O)c1ccc(-c2ccsc2)nc1	-
COc1cc(Nc2nc(-c3nnc(-c4ccccc4)o3)nc3ccccc23)cc(OC)c1OC	-125
Cc1cccc(-c2nnc(-c3nc(Nc4ccc(C)c(F)c4)c4ccccc4n3)o2)c1	-
CCN1CC[C@@H]2Oc3ccccc3S(=O)(=O)N(CC3CC3)[C@@H]2CC1	-
CCN(Cc1ccccc1)C(=O)C1CCC2(CC1)N=C(C)N(CC1CC1)C2=O (centres undefined)	-
C=CCOCc1cncc2c1CCN(C(=O)C1CCOCC1)C2	-
COc1cccc(-c2nccn2CCc2cnc[nH]2)c1OC	-
CC(C)NC(=O)Cn1c(=O)cc(-c2nc(C3CC3)no2)c2ccccc21	-
c1ccc(C2CCCN(c3ncnc4c3CCNC4)CC2)cc1 (centres undefined)	-79
C[C@H](CO)N1C[C@H](C)[C@@H](CN(C)C(=O)c2cc(-c3ccccc3)on2)OCc2cnnn2CCCC1=O	-
COc1ccccc1Oc1ccccc1C(=O)O	-
COc1ccc(C(=O)N(c2ccc(Cl)cc2)C2(C(=O)NCc3ccccc3)CCN(C(C)=O)CC2)cc1	-
Cc1ccc(C2(O)CCN(C(=O)c3ccc(-c4ccccc4)[nH]3)CC2)nc1	-
COc1ccc(-n2ncc(NC(=O)Nc3ccc(OC(F)(F)F)cc3)c2C)cc1	-
O=C(CN1CCN(c2ccccc2F)CC1)NCCC1=CCCCC1	-
COc1ccc(CNC(=O)Cn2c(=O)n(Cc3ccc(F)cc3)c(=O)c3ccccc32)cc1	-73

Screening results as filed in PubChem BioAssay.
